The assay has as its system Zika virus NS2B-NS3 protease. Description: Primary screen GU AMC qHTS for Zika virus inhibitors (AID 1347154). Also: nearly all actives have a fitted effect of over 70% in size. The following applies: Zika NS2B-NS3 unlinked protease, AMC fluorogenic substrate; series mostly up to 54.1 µM. The method in brief: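 Unlinked Zika NS2B hydrophilic domain/NS3 protease domain noncovalent complex (25 nM final) in 10 mM Tris-HCl pH 8.0, 0.01% Tween 20, with AMC peptide substrate. Fluorescence (ex 340, em 450 nm) change over 15 min, room temperature; percent inhibition fitted to 4-parameter Hill equation.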

Inconclusive results are not listed. Entries that show only a call come without a potency. Values without a mark were called inactive. The source made the active and inactive calls. Calls follow the shape of the dose curve; as a rule, active = well fitted inhibition curve with a large enough effect; inconclusive = small, poorly fitted or top-dose-only effect; inactive = flat fitted curve, though single readings scatter.

Turning to `Nc1ccccc1C(=O)C[C@H](N)C(=O)O`, the Potency entry is “inactive”.

These data come from PubChem BioAssay (NCATS).
